From the supplement of paper PMC10849652
Of roughly 8,800 targets only a part is listed; those with a hit were picked by preference. About 0.5% of all pairs of compound and target were hits.

compound: C[C@@H](Oc1cc(-c2cnn(C3CCNCC3)c2)cnc1N)c1c(Cl)ccc(F)c1Cl [crizotinib]; experiment: log2 fold change, soluble protein after heating vs DMSO (PISA); higher = thermal stabilisation; K562 lysate, 10 uM; active = over 0.2 and 3.5 SD of the protein, either way, in both replicates (recomputed)
Method in brief: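 Following dounce homogenisation of K562 pellets in PBS pH 7.4 with 1 mM MgCl2, crude extract at 1 mg/mL protein was incubated for 30 min with 10 μM compound. Aliquots were then heated for 3 min over 48°C-58°C and pooled, NP-40 was added to 0.5% at 4°C, and soluble protein was recovered as the supernatant at 21,000xg for 90 min. Channel-sum-equalised TMTpro 16plex LC-MS/MS quantified this protein. Each value, from duplicates, is a log-two fold change in thermal stability relative to solvent controls.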

UniProt Q6NXT1, sequence (Q6NXT1 whole entry, looked up): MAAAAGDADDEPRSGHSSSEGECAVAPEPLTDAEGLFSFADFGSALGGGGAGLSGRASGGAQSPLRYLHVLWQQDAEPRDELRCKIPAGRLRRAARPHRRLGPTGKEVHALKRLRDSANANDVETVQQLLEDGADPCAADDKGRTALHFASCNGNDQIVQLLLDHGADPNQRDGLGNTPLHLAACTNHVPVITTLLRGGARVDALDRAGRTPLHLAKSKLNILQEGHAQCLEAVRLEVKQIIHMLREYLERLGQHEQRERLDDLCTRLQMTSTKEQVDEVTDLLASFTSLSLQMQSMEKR
UniProt P10398, sequence (P10398 whole entry, looked up): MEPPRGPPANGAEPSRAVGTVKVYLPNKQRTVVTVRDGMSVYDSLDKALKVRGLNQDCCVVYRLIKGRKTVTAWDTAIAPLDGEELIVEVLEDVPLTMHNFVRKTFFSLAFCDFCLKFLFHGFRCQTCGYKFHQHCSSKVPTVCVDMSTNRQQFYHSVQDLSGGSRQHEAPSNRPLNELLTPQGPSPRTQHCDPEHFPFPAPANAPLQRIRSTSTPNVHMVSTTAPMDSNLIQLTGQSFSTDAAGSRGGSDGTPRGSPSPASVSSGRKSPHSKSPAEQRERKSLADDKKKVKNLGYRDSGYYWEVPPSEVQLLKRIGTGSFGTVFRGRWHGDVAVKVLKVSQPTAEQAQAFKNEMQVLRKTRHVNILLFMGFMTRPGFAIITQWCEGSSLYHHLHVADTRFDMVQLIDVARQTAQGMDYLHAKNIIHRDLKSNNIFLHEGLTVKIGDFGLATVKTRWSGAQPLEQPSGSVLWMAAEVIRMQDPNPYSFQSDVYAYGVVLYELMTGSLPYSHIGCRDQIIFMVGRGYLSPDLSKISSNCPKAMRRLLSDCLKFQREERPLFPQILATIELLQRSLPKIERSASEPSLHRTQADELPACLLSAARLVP
UniProt P33121, sequence (P33121 whole entry, looked up): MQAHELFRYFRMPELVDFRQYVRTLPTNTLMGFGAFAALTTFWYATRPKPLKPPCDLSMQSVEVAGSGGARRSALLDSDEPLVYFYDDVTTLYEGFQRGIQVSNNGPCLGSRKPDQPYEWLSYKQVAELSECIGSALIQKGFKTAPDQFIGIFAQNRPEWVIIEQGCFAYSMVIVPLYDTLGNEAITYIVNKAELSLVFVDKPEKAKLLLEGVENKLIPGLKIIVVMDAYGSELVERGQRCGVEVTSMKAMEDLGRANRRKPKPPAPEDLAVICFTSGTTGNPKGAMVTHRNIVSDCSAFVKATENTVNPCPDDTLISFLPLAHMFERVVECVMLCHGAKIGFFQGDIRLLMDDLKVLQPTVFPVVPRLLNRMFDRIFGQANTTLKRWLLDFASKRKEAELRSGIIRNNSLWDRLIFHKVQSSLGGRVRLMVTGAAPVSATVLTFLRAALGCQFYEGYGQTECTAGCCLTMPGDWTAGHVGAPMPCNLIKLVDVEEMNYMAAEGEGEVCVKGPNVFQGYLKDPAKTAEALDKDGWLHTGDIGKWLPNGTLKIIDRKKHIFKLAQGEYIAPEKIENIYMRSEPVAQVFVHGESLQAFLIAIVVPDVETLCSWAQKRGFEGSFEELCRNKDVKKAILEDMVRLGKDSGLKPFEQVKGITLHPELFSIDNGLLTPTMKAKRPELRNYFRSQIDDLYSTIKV
UniProt Q96NW4, sequence (Q96NW4 whole entry, looked up): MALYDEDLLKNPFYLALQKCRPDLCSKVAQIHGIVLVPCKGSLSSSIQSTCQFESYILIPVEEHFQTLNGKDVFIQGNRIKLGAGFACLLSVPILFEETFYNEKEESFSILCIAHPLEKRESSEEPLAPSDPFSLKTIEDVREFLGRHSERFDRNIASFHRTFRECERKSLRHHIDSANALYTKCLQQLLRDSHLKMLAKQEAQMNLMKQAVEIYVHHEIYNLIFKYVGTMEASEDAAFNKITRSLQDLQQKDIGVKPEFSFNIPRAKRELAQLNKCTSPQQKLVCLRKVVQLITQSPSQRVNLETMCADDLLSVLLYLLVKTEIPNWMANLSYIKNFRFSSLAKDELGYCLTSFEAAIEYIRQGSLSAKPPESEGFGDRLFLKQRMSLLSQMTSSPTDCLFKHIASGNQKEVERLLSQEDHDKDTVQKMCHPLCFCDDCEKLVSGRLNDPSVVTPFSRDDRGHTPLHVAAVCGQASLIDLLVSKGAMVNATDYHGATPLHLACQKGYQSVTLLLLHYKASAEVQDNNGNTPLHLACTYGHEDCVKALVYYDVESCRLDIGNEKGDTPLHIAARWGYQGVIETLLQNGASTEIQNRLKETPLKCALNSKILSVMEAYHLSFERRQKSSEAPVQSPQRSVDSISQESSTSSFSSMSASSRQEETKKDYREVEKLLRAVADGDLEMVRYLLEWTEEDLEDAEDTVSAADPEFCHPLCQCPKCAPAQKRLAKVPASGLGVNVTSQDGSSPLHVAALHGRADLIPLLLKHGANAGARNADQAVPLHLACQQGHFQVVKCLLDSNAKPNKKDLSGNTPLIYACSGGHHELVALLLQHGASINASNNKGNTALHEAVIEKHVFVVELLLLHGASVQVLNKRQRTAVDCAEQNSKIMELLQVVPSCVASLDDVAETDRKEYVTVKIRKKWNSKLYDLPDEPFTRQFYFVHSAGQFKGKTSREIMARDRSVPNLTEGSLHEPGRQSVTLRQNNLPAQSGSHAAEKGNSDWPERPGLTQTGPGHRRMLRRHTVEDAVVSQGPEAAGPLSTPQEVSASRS
UniProt Q02252, sequence (Q02252 whole entry, looked up): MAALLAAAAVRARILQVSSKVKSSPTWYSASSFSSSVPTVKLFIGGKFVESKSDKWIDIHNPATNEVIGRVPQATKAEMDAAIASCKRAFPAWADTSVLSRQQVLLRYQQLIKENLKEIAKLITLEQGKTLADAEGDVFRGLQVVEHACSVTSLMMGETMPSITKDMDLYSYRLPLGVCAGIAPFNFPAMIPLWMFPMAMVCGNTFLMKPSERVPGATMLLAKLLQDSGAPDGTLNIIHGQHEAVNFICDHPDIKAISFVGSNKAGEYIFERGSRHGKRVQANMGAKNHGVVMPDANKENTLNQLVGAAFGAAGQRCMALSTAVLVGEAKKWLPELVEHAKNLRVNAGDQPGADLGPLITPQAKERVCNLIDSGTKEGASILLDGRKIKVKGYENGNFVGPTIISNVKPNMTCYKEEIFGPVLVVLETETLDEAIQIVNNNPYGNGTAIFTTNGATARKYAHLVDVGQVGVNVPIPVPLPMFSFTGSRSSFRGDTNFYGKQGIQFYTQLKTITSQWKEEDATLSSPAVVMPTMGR
UniProt Q9NXU5, sequence (Q9NXU5 whole entry, looked up): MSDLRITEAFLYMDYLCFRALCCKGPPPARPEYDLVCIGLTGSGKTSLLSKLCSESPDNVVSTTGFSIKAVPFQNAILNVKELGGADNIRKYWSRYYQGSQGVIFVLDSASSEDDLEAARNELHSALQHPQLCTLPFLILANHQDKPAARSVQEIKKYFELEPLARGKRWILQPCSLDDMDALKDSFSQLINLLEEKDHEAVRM
UniProt Q6NXE6, sequence (Q6NXE6 whole entry, looked up): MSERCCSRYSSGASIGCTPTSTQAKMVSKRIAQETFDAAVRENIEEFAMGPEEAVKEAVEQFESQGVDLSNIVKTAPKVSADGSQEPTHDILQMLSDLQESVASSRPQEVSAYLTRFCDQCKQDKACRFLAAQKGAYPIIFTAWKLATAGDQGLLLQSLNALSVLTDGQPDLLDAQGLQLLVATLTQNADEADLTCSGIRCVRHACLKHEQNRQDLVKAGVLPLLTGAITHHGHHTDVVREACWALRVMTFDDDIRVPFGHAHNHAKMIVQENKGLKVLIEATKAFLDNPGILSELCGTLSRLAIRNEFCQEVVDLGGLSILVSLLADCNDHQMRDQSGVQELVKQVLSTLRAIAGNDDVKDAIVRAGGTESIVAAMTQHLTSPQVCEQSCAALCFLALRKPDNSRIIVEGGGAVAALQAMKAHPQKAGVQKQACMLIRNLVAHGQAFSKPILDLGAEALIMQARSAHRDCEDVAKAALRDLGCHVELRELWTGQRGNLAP
UniProt Q9UJX3, sequence (Q9UJX3 whole entry, looked up): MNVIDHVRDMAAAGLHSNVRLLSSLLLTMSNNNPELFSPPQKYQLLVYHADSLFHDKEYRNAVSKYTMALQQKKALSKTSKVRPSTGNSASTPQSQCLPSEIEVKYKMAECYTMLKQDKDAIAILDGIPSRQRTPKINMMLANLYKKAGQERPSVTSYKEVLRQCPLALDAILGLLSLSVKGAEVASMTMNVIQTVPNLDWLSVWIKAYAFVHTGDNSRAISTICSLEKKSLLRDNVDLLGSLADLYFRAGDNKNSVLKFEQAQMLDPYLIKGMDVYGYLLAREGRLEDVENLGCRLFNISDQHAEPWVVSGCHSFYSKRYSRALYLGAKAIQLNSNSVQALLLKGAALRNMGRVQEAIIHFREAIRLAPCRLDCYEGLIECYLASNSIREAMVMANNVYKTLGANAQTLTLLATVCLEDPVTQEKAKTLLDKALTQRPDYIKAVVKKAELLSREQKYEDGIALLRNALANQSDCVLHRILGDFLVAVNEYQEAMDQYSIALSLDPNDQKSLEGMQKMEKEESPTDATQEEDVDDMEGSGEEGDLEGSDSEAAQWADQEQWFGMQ
UniProt Q9BTT0, sequence (Q9BTT0 whole entry, looked up): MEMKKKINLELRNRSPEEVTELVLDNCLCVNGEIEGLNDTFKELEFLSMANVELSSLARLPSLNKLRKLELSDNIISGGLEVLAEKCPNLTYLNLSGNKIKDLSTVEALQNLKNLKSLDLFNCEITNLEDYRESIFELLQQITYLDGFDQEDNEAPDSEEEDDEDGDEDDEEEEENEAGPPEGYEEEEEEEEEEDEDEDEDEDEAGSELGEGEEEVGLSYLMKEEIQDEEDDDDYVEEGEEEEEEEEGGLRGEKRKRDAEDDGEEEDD
UniProt P07311, sequence (P07311 whole entry, looked up): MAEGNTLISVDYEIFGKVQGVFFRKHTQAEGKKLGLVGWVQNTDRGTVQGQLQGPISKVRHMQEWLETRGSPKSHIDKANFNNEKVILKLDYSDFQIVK

log2 fold change, inactive:
ARHGAP25 isoform 4 (UniProt P42331) -0.053
ARAF (UniProt P10398) -0.041
ANP32A (UniProt P39687) 0
ALDH5A1 isoform 2 (UniProt P51649) -0.044
ANP32E (UniProt Q9BTT0) 0.007
AKAP8L (UniProt Q9ULX6) 0.053
ABHD13 (UniProt Q7L211) 0.197
ANXA11 (UniProt P50995) 0.001
ADD1 isoform 3 (UniProt P35611) 0.014
AK2 (UniProt P54819) -0.007
AKAP8 (UniProt O43823) 0.023
ARFGAP1 (UniProt Q8N6T3) 0.031
ANAPC7 (UniProt Q9UJX3) -0.029
ALDH6A1 (UniProt Q02252) -0.023
ANKRD27 (UniProt Q96NW4) -0.095
ALG13 (UniProt Q9NP73) -0.12
ASB6 (UniProt Q9NWX5) 0.01
ACAT1 (UniProt P24752) 0.029
ANKRD54 (UniProt Q6NXT1) 0.058
AKT2 (UniProt P31751) 0.015
AP5B1 (UniProt Q2VPB7) 0.069
ANXA1 (UniProt P04083) 0.018
ARHGAP21 (UniProt Q5T5U3) -0.073
ACYP1 (UniProt P07311) 0.024
AKAP11 (UniProt Q9UKA4) 0.025
ALDH2 (UniProt P05091) -0.02
ARHGAP6 (UniProt O43182) -0.038
ACSL1 (UniProt P33121) -0.115
ARMC6 (UniProt Q6NXE6) -0.022
AFF1 isoform 2 (UniProt P51825) 0.005
ANKRD30A (UniProt Q9BXX3) 0.128
AMDHD2 isoform 3 (UniProt Q9Y303) 0.025
ANXA5 (UniProt P08758) 0.046
ACTG1 (UniProt I3L4N8) -0.066
ARL15 (UniProt Q9NXU5) 0
